Laboratory results from PubChem BioAssay (NCI).
The panel holds about 79,000 compounds, 15% with a hit somewhere; the sample as a whole holds those more often. Rule as the data show it: active = growth inhibition above about 70%; inactive = the rest.

Legend:
[1] = NCI Yeast Anticancer Drug Screen. Data for the rad50 strain (AID 155);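 also: 0% = growth of vehicle-only cultures of the same strain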; conditions: S. cerevisiae rad50 strain growth inhibition; at 50.0 µM; stronger effect = higher value
Procedure, shortened: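 Cells are treated with compound, grown, and their growth is then scored against vehicle-only cultures of the same repair-deficient yeast strain.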

[2] = NCI Yeast Anticancer Drug Screen. Data for the mec2-1 strain (AID 157); conditions: S. cerevisiae mec2-1 strain, at 50.0 µM, stronger effect = higher value
Procedure, shortened: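 Vehicle-treated cultures served as reference for growth inhibition of compound-exposed mec2-1 yeast.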

[3] = NCI Yeast Anticancer Drug Screen. Data for the sgs1 mgt1 strain (AID 161);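 also: 0% = growth of cultures given vehicle only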; conditions: S. cerevisiae sgs1 mgt1 strain, at 50.0 µM, stronger effect = higher value
Procedure, shortened: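 Inhibition of yeast growth, normalised to vehicle-treated controls, is reported for a strain bearing genetic alterations in DNA damage repair.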

[4] = NCI Yeast Anticancer Drug Screen. Data for the cln2 rad14 strain (AID 165);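 also: 0% = growth equal to vehicle treated cultures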; conditions: S. cerevisiae cln2 rad14 strain, at 50.0 µM, stronger effect = higher value
Procedure, shortened: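 Each compound was tested on cln2 rad14 yeast. Inhibition of growth was calculated against vehicle-exposed controls.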

[5] = NCI Yeast Anticancer Drug Screen. Data for the bub3 strain (AID 167); conditions: S. cerevisiae bub3 mutant strain, at 50.0 µM, stronger effect = higher value
Procedure, shortened: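 Part of a panel of yeast mutants defective in DNA damage repair or cell cycle regulation. Each strain is grown with compound, and inhibition is calculated relative to solvent-treated cultures.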

[6] = NCI Yeast Anticancer Drug Screen. Data for the mlh1 rad18 strain (AID 175); conditions: S. cerevisiae mlh1 rad18 strain growth inhibition; at 50.0 µM; stronger effect = higher value
Procedure, shortened: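 Vehicle-treated cultures served as the reference for growth inhibition in a yeast strain carrying DNA damage repair alterations exposed to each compound.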

Measured: growth inhibition

CCOP(=O)(OCC)/C(C#N)=C\c1ccc(OC(C)=O)cc1
inactive: [1] -6.15% | [2] -30.1% | [3] -9% | [4] 23.5% | [5] -25.6% | [6] -31.9%

CC1(C)OC(C)(C)c2c1nnc(-c1cccc([N+](=O)[O-])c1)[n+]2[O-]
inactive: [1] -19.5% | [2] -26.2% | [3] 18.6% | [4] 1.3% | [5] 11.6% | [6] -3.55%

Nc1cc2[nH]cnc2c(=O)[nH]1
inactive: [1] 27.4% | [2] 21.9% | [3] 32.4% | [4] 21.8% | [5] 7.9% | [6] 30.1%

Cc1ccccc1/C=N/NC(=O)c1cccc2ccccc12
inactive: [1] -6.85% | [2] 0.8% | [3] -10.8% | [4] -23% | [5] 0.75% | [6] 0.6%

O=C(CI)Nc1ccc2oc(=O)c(C(=O)O)cc2c1
inactive: [1] -7% | [2] -6.05% | [3] 4.85% | [4] -64.4% | [5] -2.9% | [6] -12.8%

CC1CC/C(=N\O)CCCCC(=O)O1 (configuration not stated)
inactive: [1] -3.45% | [2] -0.35% | [3] 2.15% | [4] -33.4% | [5] 2.9% | [6] 0.85%

Cc1cc(S(=O)(=O)Nc2n[nH]c(Nc3ccccc3)n2)c(SSc2cc(Cl)c(C)cc2S(=O)(=O)Nc2n[nH]c(Nc3ccccc3)n2)cc1Cl
inactive: [1] 12.2% | [2] 37.8% | [3] 4.95% | [4] 11.9% | [5] 12% | [6] 18.2%

COc1cc2nc3n(c(=O)c2cc1OC)CCCCC3
inactive: [1] 10.4% | [2] 14.6% | [3] 3.75% | [4] -13.2% | [5] 28% | [6] -19.8%

COc1cccc(C(=O)CCN(C)C)c1
inactive: [1] 33.4% | [2] 0.35% | [3] -2.8% | [4] 12.1% | [5] 18.1% | [6] 28.1%

CC(=O)OC1CN(c2ccccc2)CC(OC(C)=O)CN(c2ccccc2)C1 (configuration not stated)
inactive: [1] 38.5% | [2] 3.95% | [3] 38% | [4] -24.4% | [5] 2.1% | [6] 31.8%

CC(C)OC(=S)SCC(=O)c1ccc(-c2ccccc2)cc1
inactive: [1] 1.7% | [2] 17.5% | [3] 21.3% | [4] -2.45% | [5] 30.9% | [6] 8.75%

Cn1c(=O)c2c(ncn2CCNCC(O)c2cc(C(C)(C)C)c(O)c(C(C)(C)C)c2)n(C)c1=O (configuration not stated)
inactive: [1] 31.2% | [2] 6.35% | [3] 19% | [4] 16.8% | [5] -3.2% | [6] 11.2%

Cc1cc(OC(C)C)cc(C)c1C(=O)OCC(C)CN1CCCC1 (configuration not stated)
inactive: [1] 1.9% | [2] -16.8% | [3] 5.4% | [4] -15.1% | [5] -8.5% | [6] -18.2%

Cc1c2c(C#N)nccc2c(C)c2c1c1ccccc1n2Cc1ccccc1
inactive: [1] 33.5% | [2] 14.1% | [3] -8.3% | [4] 20.9% | [5] -28.7% | [6] -45.6%

COc1cccc(/C=C2\S/C(=N/Nc3nc(C)c(C)s3)NC2=O)c1O
inactive: [1] 7.7% | [2] 16.3% | [3] 20.8% | [4] 18% | [5] -8.65% | [6] 2.2%

CCCC(=O)Oc1ccc(C(C)(C)C)cc1
inactive: [1] 38.7% | [2] 6.75% | [3] 15.2% | [4] 10.8% | [5] 20.4% | [6] 5.5%

Cc1ccc(NC(=O)CCC(NS(=O)(=O)c2ccc(C)cc2)C(=O)O)cc1 (configuration not stated)
inactive: [1] 26.4% | [2] 17.5% | [3] 25.6% | [4] 18.6% | [5] -1.1% | [6] 42.1%

CCCCCCCc1c(C)c2ccc(OC)cc2[nH]c1=O
inactive: [1] -9.8% | [2] -29.1% | [3] -5.8% | [4] -5% | [5] -6.85% | [6] -5.15%

CC(C)Oc1c(NCCO)c2cc(Cl)ccc2oc1=O
inactive: [1] -3.5% | [2] 10.9% | [3] 20.5% | [4] -66.2% | [5] -1.1% | [6] -12.1%

CC(=O)OCOC(=O)CN(CC(=O)OCOC(C)=O)Cc1cc2c(cc1OC(C)=O)Oc1cc(OC(C)=O)c(CN(CC(=O)OCOC(C)=O)CC(=O)OCOC(C)=O)cc1C21OC(=O)c2ccccc21
inactive: [1] 14.1% | [2] 9.1% | [3] 15.2% | [4] 14.8% | [5] -5% | [6] 35.1%

Nc1[nH]c(=S)[nH]c(=O)c1N=Nc1c(Br)cc(S(N)(=O)=O)cc1Br
inactive: [1] 4.65% | [2] -15.9% | [3] -24.1% | [4] -24.9% | [5] 9.2% | [6] 0.25%

CCN(CC)CC(O)Cn1cnc2c(SC)ncnc21 (configuration not stated)
inactive: [1] -0.75% | [2] 0.6% | [3] -2.95% | [4] 5.5% | [5] 4.5% | [6] -1.9%

C=CS(=O)(=O)CCCCCCCCCCCCCC
inactive: [1] 28.1% | [2] 27.6% | [3] 28.9% | [4] 2.1% | [5] -5% | [6] 29.5%

CC(=O)NC1=C(N2CCC2C)C(=O)c2ccccc2C1=O (configuration not stated)
inactive: [1] -2.4% | [2] 0.8% | [3] 6.15% | [4] -4.4% | [5] -43.9% | [6] -11.4%

NC(=O)/C=C1\NC(=O)CS1
inactive: [1] 0.05% | [2] 7.7% | [3] 1% | [4] -31.1% | [5] -4.55% | [6] 4.2%

CCCCCCC(O)C/C=C\CCCCCCCCO (configuration not stated)
inactive: [1] 11.9% | [2] -20.9% | [3] 13.3% | [4] -27.6% | [5] 27.1% | [6] 18.4%

Cc1cccc(C2CCCCC2OS(C)(=O)=O)c1 (configuration not stated)
inactive: [1] -2.95% | [2] -6.4% | [3] -16.9% | [4] -10.1% | [5] 11.8% | [6] -13.6%

Oc1ccccc1C1SCSCS1
inactive: [1] 14.8% | [2] 12.9% | [3] 14.1% | [4] -3.3% | [5] -10.4% | [6] 5.85%

N#Cc1c(-c2ccc(Cl)cc2)c2c(n(C3OC(CO)C(O)C(O)C3O)c1=S)CCC2 (configuration not stated)
inactive: [1] 12.5% | [2] 32.1% | [3] 61.3% | [4] 31.9% | [5] 50.4% | [6] 42.4%

C=CC1=C(C)C2=NC1=CC1=NC(=CC3=C(C)C4=C(O)C(C(=O)OC)C(=C5NC(=C2)C(C)C5CCC(=O)OC/C=C(\C)CCCC(C)CCCC(C)CCCC(C)C)C4=N3)C(CC)=C1C (configuration not stated)
inactive: [1] -17.7% | [2] -33.4% | [3] -49.8% | [4] 3.4% | [5] -29.1% | [6] -20.9%

CC(C)(O)C#Cc1ccccc1
inactive: [1] -0.85% | [2] -8.2% | [3] -0.95% | [4] -24.8% | [5] -9.5% | [6] 11.1%

NC(=O)NC12CC3CC(CC(C3)C1)C2
inactive: [1] 13.3% | [2] -5.8% | [3] 13.1% | [4] -0.75% | [5] 4.9% | [6] 2.75%

O=C1C(c2ccccc2)=C(c2ccccc2)c2ccc(Cl)cc21
inactive: [1] 13.7% | [2] 15.6% | [3] 8.85% | [4] 7.75% | [5] 0.45% | [6] 6.45%

CCN(CC)CCNc1ncnc2c1cnn2C
inactive: [1] 7.7% | [2] 1.8% | [3] -17.9% | [4] -4.5% | [5] -20.9% | [6] -8.9%

N#C/C(=C\c1ccc(Cl)cc1)C(=O)c1ccccc1
inactive: [1] 9.4% | [2] 12.8% | [3] 29.8% | [4] 20.9% | [5] 6.95% | [6] 22.7%

C#CCC(C)(C)C(N)=O
inactive: [1] -10.7% | [2] -6.85% | [3] 3.4% | [4] -35.8% | [5] -6.05% | [6] -8.5%

Cc1cc2c(C)[nH]nc2c(C(=O)O)c1C
inactive: [1] 6.85% | [2] -5.15% | [3] 6.35% | [4] 11.1% | [5] 3.2% | [6] 19.4%
